# Assay outcomes from PubChem BioAssay.
# PAX8 reporter = inhibitors of PAX8 transcriptional activity in RMG-I cells | RMG-I TPO-luciferase reporter, SteadyGlo, 24 h | inhibition, % at 12.6 µM | hit rate 1.2% among 360,000 | AID 652154;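 active = mean replicate inhibition at least 60% with every replicate also reaching 60%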;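 note: luciferase light reporting Pax8 driven TPO promoter activity; plate controls were median of neutral control wells for no effect and mitoxantrone controls for full effect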
# TWEAK Fn14 block = inhibitors of TWEAK-Fn14 interaction signaling; hit rate 2% among 360,000; inhibition, % at 10 µM; AID 1159606; TWEAK-stimulated Fn14 reporter cells, luciferase luminescence, 8 h; in the data active = inhibition above about 50%
# TROY NFkB inh = blocks TROY-dependent signaling in reporter cells; hit rate 0.98% among 360,000; Q293 LMP1-TROYcd NF-kB luciferase reporter, 4 h; inhibition, % at 10 µM; AID 1347056;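 active = compounds whose plate-normalised and pattern-corrected inhibition of the luciferase reporter signal at the single screening dose is 50% or more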
# LGR2 antag = inhibitors of bursicon-induced Drosophila LGR2 receptor cAMP signaling; HEK293 LGR2, CRE-luciferase, bursicon-stimulated, 4 h; inhibition, % at 9.99 µM; hit rate 0.35% among 380,000; AID 720647;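 active = drop in luminescence signal, shown as inhibition above about 50% in the replicate tests, limit read from the data, passing the limit was not always enough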;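 note: agonist challenge used bursicon conditioned medium at about half maximal strength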
# EWS-Fli block = EWS/Fli transcriptional activity inhibition; A673 NR0B1-luciferase reporter, viability-normalised; inhibition, % at 12.6 µM; hit rate 0.67% among 350,000; AID 651661;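 active = mean inhibition of at least 50% after viability correction, with every replicate also passing that limit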;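 note: firefly luciferase signal divided by Alamar Blue viability fluorescence both relative to DMSO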
# The depositor's hits bear a star; ? = inconclusive; nt = not tested or not shown; ! = not active in a repeat. The list is not random: actives were taken first. Their share in the collection is about 2.8%.
SMILES,PAX8 reporter,TWEAK Fn14 block,TROY NFkB inh,LGR2 antag,EWS-Fli block
CCCc1nc2ccc(Br)cc2c(=O)n1-c1ccc([N+](=O)[O-])c(C(F)(F)F)c1,93*,46,47,28,nt
C/C=C/c1ccc(C2[C@@H]3CN(C(=O)C4CCC4)C[C@H]2N3)cc1 (some centres undefined),3,nt,nt,-2,-4
COc1ccc(C#Cc2ccc([C@H]3[C@H](CO)N4CCCCN(C(=O)Cc5cccnc5)C[C@@H]34)cc2)cc1,-1,nt,nt,-22,-9
CC(O)C1C=CC=CC(=O)OC2CC3OC4C5OC5(C)CCC4(COC(=O)C4OC4(C)C(O)CO1)C2(C)C31CO1 (centres undefined),103*,99*,85*,101*,29
COc1ccc(-n2nnnc2C(CCc2ccccc2)N2CCC(n3c(=O)[nH]c4ccccc43)CC2)cc1 (centres undefined),104*,94*,72*,101*,4
CCOP(=O)(OCC)OCC,nt,0,0,-23,-3
O=C(O)C[C@@H]1CC[C@H]2NC[C@@H](O)COC[C@@H]2O1,1,nt,nt,8,-2
CCCCCCn1c(N)c(C(=O)NCCN2CCOCC2)c2nc3ccccc3nc21,nt,56*,nt,nt,nt
CCCCCN1C(=O)c2ccccc2[C@@]2(C(=O)OCC)Cc3cc(OC)ccc3[C@@H]12,23,35,24,64*,23
CC12CN3CN(C1)CC(c1ccccc1)(C3)C2=O,nt,88*,nt,nt,nt
CCN(CC)S(=O)(=O)c1ccc(NN=C(C#N)C#N)cc1,3,67*,63*,nt,4
O=C(CN1CCOCC1)c1cccc2ccccc12,6,15,-9,nt,nt
Cc1ccccc1CN1Cc2cnnn2-c2ccccc2C1C#N (centres undefined),50,96*,56*,?,27
CN(C)c1ccc(/C=C/C=C/c2sc3ccccc3[n+]2C)cc1,84*,41,20,27,48
CC(=O)OC1(C)CC(C)C(=O)C(C(O)CC2CC(=O)NC(=O)C2)C1 (centres undefined),nt,103*,86*,nt,43
O=C(O)[C@@H]1[C@@H](CO)[C@@H]2Cn3c(ccc(-c4ccccc4)c3=O)[C@H]1N2CC1CCCCC1,-8,nt,nt,1,-4
Cc1c(C(=O)c2cccc3ccccc23)c2cccc3c2n1[C@H](CN1CCOCC1)CO3,101*,-4,-45,24,-8
COc1ccc(C(c2nnnn2-c2ccc3c(c2)OCCO3)N2CCC(n3c(=O)[nH]c4ccccc43)CC2)cc1 (centres undefined),10,46,14,12,0
CCCCn1c(NC(=O)c2ccco2)c(C(=O)OCC)c2nc3ccccc3nc21,nt,48,52*,nt,nt
COC(=O)[C@@H]1[C@@H](CO)[C@@H]2Cn3c(ccc(-c4ccncc4)c3=O)[C@H]1N2S(=O)(=O)c1ccccc1F,9,nt,nt,1,0
Cc1cccc(C)c1-n1nnnc1C(CCc1ccccc1)N1CCC(n2c(=O)[nH]c3ccccc32)CC1 (centres undefined),-18,107*,81*,11,37
C[C@@H]1C[C@@H]([C@H](O)CC2CC(=O)NC(=O)C2)C(=O)[C@@H](C)C1,nt,80*,53*,79*,42
COc1ccc(OC(=O)N(C)C[C@H]2OCc3ccccc3-c3c(n(C)c4ccccc34)C(=O)N([C@@H](C)CO)C[C@@H]2C)cc1,33,nt,nt,13,2
CCCCCn1c(N)c(C(=O)NCCN2CCOCC2)c2nc3ccccc3nc21,nt,17,36,nt,nt
COCC(=O)N1[C@@H]2c3ccc(C4=CCCC4)c(=O)n3C[C@H]1[C@H](CO)[C@H]2C(=O)OC,-1,nt,nt,-16,2
SMILES,PAX8 reporter,TWEAK Fn14 block,TROY NFkB inh,LGR2 antag,EWS-Fli block
O=C(Cc1ccccc1)N1CCCCN2[C@H](C1)[C@@H](c1ccc(C#Cc3ccccc3)cc1)[C@@H]2CO,15,nt,nt,18,nt
O=C(O)[C@@H]1[C@@H](CO)[C@@H]2Cn3c(ccc(C4=CCCCC4)c3=O)[C@H]1N2CCc1ccccc1,nt,nt,nt,-8,-5
COc1ccc(CC[n+]2cc(/N=C(\C)[O-])on2)cc1OC,nt,5,10,8,6
Oc1ccc(-[n+]2c(-c3ccccc3)cc(-c3ccccc3)cc2-c2ccccc2)cc1,90*,87*,62*,103*,43
CCCCn1c(=O)c(C(=O)Nc2ccccc2C)c(O)c2ccccc21,nt,-13,-2,nt,nt
CCOc1ccc(-c2cc(C)[n+](CCc3ccc(OC)c(OC)c3)c(-c3ccc(OCC)cc3)c2)cc1,92*,7,53*,27,51*
NC(=S)c1cn(C2OC(CO)C(O)C2O)c2ncnc(N)c12 (centres undefined),108*,103*,68*,102*,49
CCN1[C@@H]2c3ccc(-c4cccc(OC)c4)c(=O)n3C[C@H]1[C@H](CO)[C@H]2C(=O)OC,-6,nt,nt,-13,2
COC(=O)[C@H]1[C@H](CO)[C@H]2Cn3c(ccc(/C=C/c4ccccc4)c3=O)[C@@H]1N2Cc1ccccc1F,18,nt,nt,1,-4
NC(=O)c1cc([N+](=O)[O-])cc([N+](=O)[O-])c1,15,17,1,nt,-1
O=C(c1ccc(CNS(=O)(=O)c2ccc(Br)cc2)cc1)N1CCC2(CC1)OCCO2,64*,-2,1,18,5
CCOC(C[n+]1c(-c2ccccc2)cc(C)cc1-c1ccccc1)OCC,67*,18,-8,13,10
O=c1[nH]c2ccccc2n1C1CCN(C(CCc2ccccc2)c2nnnn2-c2ccc3c(c2)OCCO3)CC1 (centres undefined),106*,70*,59*,92*,41
O=C([O-])c1ccc(-[n+]2c(-c3ccccc3)cc(-c3ccccc3)cc2-c2ccccc2)cc1,-1,-11,-1,-16,9
Cc1cccc(N=C2c3cc([N+](=O)[O-])ccc3-c3c2cc([N+](=O)[O-])cc3[N+](=O)[O-])c1,66*,-41,-10,5,31
COc1cc2c(cc1O)C[C@H]1NCCc3cc4c(c-2c31)OCO4,86*,-1,-12,12,20
O=C(O)[C@H]1[C@H](CO)[C@H]2Cn3c(ccc(-c4ccccc4F)c3=O)[C@@H]1N2C(=O)Nc1ccccc1,nt,nt,nt,9,-1
CCn1nc(/C=C/c2ccccc2)nc2c(=O)n(C)c(=O)nc1-2,94*,106*,83*,104*,28
CCCN1[C@@H]2c3ccc(-c4cccc(OC)c4)c(=O)n3C[C@H]1[C@H](CO)[C@H]2C(=O)OC,nt,nt,nt,-8,-2
O=[N+]([O-])/C=C/c1c(Cl)cccc1Cl,4,52*,8,-15,0
COc1ccc(C(O)(c2cncnc2)C2CC2)cc1 (centres undefined),-20,nt,nt,nt,5
C[C@H]1CN([C@@H](C)CO)C(=O)CCCn2nncc2CO[C@@H]1CN(C)C(=O)Oc1ccc2ccccc2c1,nt,nt,nt,5,-5
